Experimental data from PubChem BioAssay (EPA / NIEHS).
Inconclusive results are not listed. Calls of active or inactive are those of the source. The calls were made as follows: active = hit-call score of the fitted dose curve at least 0.9, where 1 is the maximum; inconclusive = response in the unintended direction; inactive = score below 0.9.

Assay: TOX21_PR_LUC_Followup_Antagonist_viability: Viability Assessment in the Tox21 HEK293 Progesterone Receptor (PR) Antagonism Luciferase Follow-Up Assay (AID 2283940)
From the text: TOX21_PR_LUC_Followup is a secondary assay for specificity for the TOX21_PR_BLA_Agonist assay. To differentiate true PR agonists from cytotoxic substances, this follow up assay is multiplexed with a cell viability assay.TOX21_PR_LUC_Followup_Antagonist_viability is an assay readout measuring cellular ATP content and detected with CellTiter-Glo Luciferase-coupled ATP quantitation.TOX21_PR_LUC_Followup_Antagonist_viability used a type of viability reporter where loss-of-signal activity can be used to understand changes in the cell viability. Furthermore, this assay endpoint can be referred to as a secondary readout, because this assay has produced multiple assay endpoints where this one serves a viability function. To generalize the intended target to other relatable targets, this assay endpoint is annotated to the cell cycle intended target family, where the subfamily is cytotoxicity.
Quality Control Precautions: Maintain cells below 85-90% confluence in culture medium. For assay purpose, the cells should be cultured in assay medium with 10% charcoal stripped FBS for 5 days with alternate day medium changed to fresh medium. Especially while in assay culture, the cells should not reach more than 85% confluence as they would become harder to detach if they reach over confluence.Assay Protocol: HEK293-PR-A-luc cells were dispensed at 3,000 cells/5 uL/well of culture medium into white wall/solid-bottom 1536-well plates using a Multidrop Combi (ThermoFisher Scientific, Waltham, MA) dispenser. After the assay plates were incubated at 37C and […] for 5 h, 23 nL of compounds dissolved in DMSO, positive controls or DMSO only was transferred to the assay plate by a Pintool station (Kalypsys, San Diego, CA). The plates were incubated at 37C and […] for 16 h. Then 4 uL of ONE-Glo reagent (Promega, Madison, WI) was added to each plate using a BioRAPTR Flying Reagent Dispenser (FRD) workstation (Beckman Coulter, Indianapolis, IN, USA) and luminescence was quantified on a ViewLux (PerkinElmer, Shelton, CT) plate reader after 30 min incubation at room temperature.

Row | SMILES | outcome
1 | CCC(=O)Oc1ccc2c(c1)CC[C@@H]1[C@@H]2CC[C@@]2(C)[C@H]1C[C@@H](OC(=O)CC)[C@@H]2OC(=O)CC | inactive
2 | CC(C)(C)C(O)/C=C/c1ccc2c(c1)OCO2 (stereo unspecified) | inactive
3 | CC(=O)OCC(=O)[C@@]1(O)[C@H](C)C[C@H]2[C@@H]3CCC4=CC(=O)C=C[C@]4(C)[C@@]3(F)[C@@H](O)C[C@@]21C | inactive
4 | C[C@@H]1C[C@H]2[C@@H]3CCC4=CC(=O)C=C[C@]4(C)[C@@]3(F)[C@@H](O)C[C@]2(C)[C@@]1(O)C(=O)COC(=O)c1ccncc1 | inactive
5 | CN1CC[C@H](c2c(O)cc(O)c3c(=O)cc(-c4ccccc4Cl)oc23)[C@H](O)C1 | inactive
6 | C[C@@H]1CC(=O)NN=C1c1ccc(NN=C(C#N)C#N)cc1 | inactive
7 | C/C=C1/C(=O)C[C@H]2[C@@H]3CCC4=CC(=O)CC[C@]4(C)[C@H]3CC[C@]12C | inactive
8 | CC(=O)OCC(=O)[C@H]1CC[C@H]2[C@@H]3CCC4=CC(=O)CC[C@]4(C)[C@H]3CC[C@]12C | inactive
9 | CC(=O)O[C@@H]1CC2C3CCc4cc(OC(=O)c5ccccc5)ccc4C3CCC2(C)[C@H]1OC(C)=O (stereo partly specified) | inactive
10 | CCC(=O)O[C@]1(C(=O)COC)[C@@H](C)C[C@H]2[C@@H]3CCC4=CC(=O)C=C[C@]4(C)C3(F)[C@@H](O)C[C@@]21C (stereo partly specified) | inactive
11 | COC(=O)[C@@H]1CC2=CC(=O)CC[C@]2(C)[C@@]23O[C@@H]2C[C@@]2(C)[C@@H](CC[C@@]24CCC(=O)O4)[C@H]13 | inactive
12 | CC(=O)O[C@H]1CC[C@@]2(C)C(=CC[C@@H]3[C@@H]2CC[C@]2(C)C(C(C)=O)=CC[C@@H]32)C1 | inactive
13 | COC(=O)C1=C(C)NC(C)=C(C(=O)OC(C)C)C1c1cccc2nonc12 (stereo unspecified) | inactive
14 | CN1CCN(C2=Nc3cc(F)ccc3Cc3ccccc32)CC1 | inactive
15 | CC(=O)OCC(=O)[C@@]1(O)CC[C@H]2[C@@H]3CCC4=CC(=O)CC[C@]4(C)[C@H]3C(=O)C[C@@]21C | inactive
16 | C/C=C1\C(=O)C[C@H]2[C@@H]3CCC4=CC(=O)CC[C@]4(C)[C@H]3CC[C@]12C | inactive
17 | Cl/C(=C\n1cncn1)c1ccc(Cl)cc1Cl | inactive
18 | Clc1ccccc1CN1CCc2sccc2C1 | inactive
19 | CCN(CC)CC(=O)OCC(=O)[C@@]1(O)CC[C@H]2[C@@H]3CCC4=CC(=O)CC[C@]4(C)[C@H]3[C@@H](O)C[C@@]21C | inactive
20 | C/C=C(/C(=C/C)c1ccc(OC(C)=O)cc1)c1ccc(OC(C)=O)cc1 | inactive
21 | C[C@@H]1C[C@H]2[C@@H]3C[C@H](F)C4=CC(=O)C=C[C@]4(C)[C@@]3(F)[C@@H](O)C[C@]2(C)[C@@]1(O)C(=O)CO | inactive
